Source: the supplement of paper PMC10849652
Of roughly 7,900 targets only a part is listed; those with a hit were picked by preference. About 0.6% of all pairs of compound and target were hits.

Columns and labels:
Experiment in all cases: log2 fold change, soluble protein after heating vs DMSO (PISA); higher = thermal stabilisation; K562 cells, 10 uM, 30 min; active = over 0.2 and 3.5 SD of the protein, either way, in both replicates (recomputed)
[1] = compound: CC[C@@H]1C(=O)N(C)c2cnc(Nc3ccc(C(=O)NC4CCN(C)CC4)cc3OC)nc2N1C1CCCC1
How it was run: (§1)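 Quantification of soluble protein used TMTpro 16plex LC-MS/MS, with channel sums equalised. Samples were the supernatant after 21,000xg for 90 min of pooled aliquots from K562 cells (2×10^6 cells/mL) treated with 10 μM compound for 30 min, heated for 3 min over 48°C-58°C, and extracted in PBS with 0.5% NP-40 at 4°C. Values, from duplicates, describe thermal stability against control samples on a log2 fold-change scale.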

[2] = compound: CC[C@@H]1C(=O)N(C)c2cnc(Nc3ccc(C(=O)N[C@H]4CC[C@H](N5CCN(CC6CC6)CC5)CC4)cc3OC)nc2N1C(C)C [volasertib]
How it was run: as §1

[3] = compound: CC[C@H](C)N1C=C(C2=C(C=C(C=C21)C3=CN=C(C=C3)N4CCNCC4)C(=O)NCC5=C(C=C(NC5=O)C)C)C
How it was run: as §1

[4] = compound: CC[C@H](C)[C@@H](C(=O)N[C@@H]([C@@H](C)O)C(=O)N[C@@H](CC(C)C)C(=O)[C@]1(CO1)C)NC(=O)[C@H]([C@@H](C)CC)N(C)C(=O)C [epoxomicin]
How it was run: as §1

[5] = compound: CCn1c(C(=O)N(C2CC2)C2CC2)cc2c3c(ncn3C)c(Nc3cc(C)n(C)n3)nc21
How it was run: as §1

[6] = compound: CCn1cc(-c2ccnc3[nH]c(-c4cccc(CN(C)C)c4)cc23)c(-c2ccc(NC(=O)N(C)C)cc2)n1
How it was run: as §1

[7] = compound: CN(C)CC(=O)Nc1ccc2[nH]c(=O)c3ccccc3c2c1
How it was run: as §1

[8] = compound: CN(CCOC1=CC=C(C=C1)C[C@H]2C(=O)NC(=O)S2)C3=CC=CC=N3 (racemic) [rosiglitazone]
How it was run: as §1

[9] = compound: CN1C2=C(C3=C1C(=O)N(N=C3)CC4=CC(=CC=C4)N)SC(=C2)S(=O)C
How it was run: as §1

[10] = compound: CN1CCC(CNc2ccc3ncc(-c4cccc(OC(F)(F)F)c4)n3n2)CC1
How it was run: as §1

Measured: log2 fold change

BCAP29 isoform 2 (UniProt Q9UHQ4)
inactive: [1] 0.022 | [2] 0.085 | [3] -0.072 | [4] -0.096 | [5] 0.082 | [6] -0.011 | [7] -0.008 | [8] 0.045 | [9] -0.044 | [10] 0.05

ATAD1 (UniProt Q8NBU5)
Chain of UniProt Q8NBU5 (Q8NBU5 whole entry, looked up): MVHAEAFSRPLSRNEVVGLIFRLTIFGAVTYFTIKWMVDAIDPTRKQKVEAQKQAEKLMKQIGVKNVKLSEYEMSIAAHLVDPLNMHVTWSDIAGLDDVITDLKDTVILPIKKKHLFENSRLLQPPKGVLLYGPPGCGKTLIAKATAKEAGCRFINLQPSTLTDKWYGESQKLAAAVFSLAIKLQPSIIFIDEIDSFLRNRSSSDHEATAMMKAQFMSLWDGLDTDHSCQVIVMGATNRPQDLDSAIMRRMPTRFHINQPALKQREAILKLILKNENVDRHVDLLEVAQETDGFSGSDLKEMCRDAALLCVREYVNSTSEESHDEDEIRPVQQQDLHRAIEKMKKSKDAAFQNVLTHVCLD
inactive: [1] -0.008 | [2] -0.127 | [3] 0.056 | [4] 0.065 | [5] -0.013 | [6] -0.027 | [7] 0.064 | [8] 0.021 | [9] -0.033 | [10] -0.046

ANKZF1 (UniProt Q9H8Y5)
inactive: [1] -0.063 | [2] -0.055 | [3] 0.036 | [4] -0.001 | [5] -0.036 | [6] 0.004 | [7] -0.076 | [8] -0.002 | [9] 0.214 | [10] 0.066

APLP2 (UniProt Q06481)
inactive: [1] 0.076 | [2] -0.04 | [3] -0.092 | [4] 0.017 | [5] 0.089 | [6] 0.006 | [7] -0.106 | [8] -0.026 | [9] -0.004 | [10] 0.179

ARFGAP2 (UniProt Q8N6H7)
Chain of UniProt Q8N6H7 (Q8N6H7 whole entry, looked up): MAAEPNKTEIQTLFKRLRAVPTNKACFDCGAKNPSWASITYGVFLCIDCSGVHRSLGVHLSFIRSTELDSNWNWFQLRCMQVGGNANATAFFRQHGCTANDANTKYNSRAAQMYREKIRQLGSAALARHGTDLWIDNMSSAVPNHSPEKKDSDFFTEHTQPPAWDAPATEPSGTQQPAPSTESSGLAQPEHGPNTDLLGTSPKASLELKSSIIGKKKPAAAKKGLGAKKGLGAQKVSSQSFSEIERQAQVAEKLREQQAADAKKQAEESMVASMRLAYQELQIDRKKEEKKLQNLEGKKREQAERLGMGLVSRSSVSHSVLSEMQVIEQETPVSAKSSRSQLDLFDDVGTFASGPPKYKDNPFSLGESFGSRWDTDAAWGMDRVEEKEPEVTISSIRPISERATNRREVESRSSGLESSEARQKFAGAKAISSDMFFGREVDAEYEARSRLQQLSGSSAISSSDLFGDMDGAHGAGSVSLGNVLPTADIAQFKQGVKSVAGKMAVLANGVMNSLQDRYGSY
inactive: [1] -0.052 | [3] 0.067 | [4] 0.009 | [5] -0.037 | [6] 0.023 | [7] 0.017 | [8] 0.038 | [9] -0.015 | [10] -0.068
active: [2] -0.257

ATP12A isoform 2 (UniProt P54707)
inactive: [1] 0.081 | [2] 0 | [3] -0.029 | [4] 0.013 | [5] 0.04 | [6] -0.031 | [7] -0.047 | [8] 0.015 | [9] -0.085
active: [10] 0.242

ATP11A (UniProt P98196)
Chain of UniProt P98196 (P98196 whole entry, looked up): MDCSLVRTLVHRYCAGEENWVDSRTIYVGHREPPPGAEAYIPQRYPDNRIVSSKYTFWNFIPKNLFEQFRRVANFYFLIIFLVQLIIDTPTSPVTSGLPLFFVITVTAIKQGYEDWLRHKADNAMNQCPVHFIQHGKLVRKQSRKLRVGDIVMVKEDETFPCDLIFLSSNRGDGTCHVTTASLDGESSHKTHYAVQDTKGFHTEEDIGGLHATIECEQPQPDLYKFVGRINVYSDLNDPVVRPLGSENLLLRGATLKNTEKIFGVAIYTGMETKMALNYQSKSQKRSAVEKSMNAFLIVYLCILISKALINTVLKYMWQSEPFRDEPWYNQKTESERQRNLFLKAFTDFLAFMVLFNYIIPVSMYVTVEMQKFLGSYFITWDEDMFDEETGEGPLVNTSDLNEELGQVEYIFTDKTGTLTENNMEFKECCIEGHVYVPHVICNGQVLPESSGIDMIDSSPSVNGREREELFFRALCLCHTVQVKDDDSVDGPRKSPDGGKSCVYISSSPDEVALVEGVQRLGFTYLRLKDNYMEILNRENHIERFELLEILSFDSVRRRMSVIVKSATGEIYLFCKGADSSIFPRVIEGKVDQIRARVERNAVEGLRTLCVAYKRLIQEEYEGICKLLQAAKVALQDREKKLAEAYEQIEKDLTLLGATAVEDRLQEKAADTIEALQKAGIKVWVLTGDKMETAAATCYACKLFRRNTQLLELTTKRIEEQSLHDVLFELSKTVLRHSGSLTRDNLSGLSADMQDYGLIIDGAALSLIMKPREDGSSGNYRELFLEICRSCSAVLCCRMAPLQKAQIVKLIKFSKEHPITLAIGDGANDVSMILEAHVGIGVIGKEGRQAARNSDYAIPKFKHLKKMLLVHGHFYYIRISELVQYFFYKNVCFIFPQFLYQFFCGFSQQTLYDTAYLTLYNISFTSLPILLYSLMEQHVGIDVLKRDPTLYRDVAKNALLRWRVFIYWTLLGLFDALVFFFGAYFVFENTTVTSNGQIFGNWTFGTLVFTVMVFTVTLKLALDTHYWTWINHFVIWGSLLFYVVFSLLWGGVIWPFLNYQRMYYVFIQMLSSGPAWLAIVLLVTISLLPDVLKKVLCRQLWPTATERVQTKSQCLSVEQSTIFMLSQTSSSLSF
inactive: [1] 0.266 | [2] 0.058 | [3] -0.094 | [4] 0.001 | [5] 0.026 | [6] -0.022 | [7] 0.031 | [8] 0.045 | [9] -0.083 | [10] 0.084

BST2 (UniProt Q10589)
Chain of UniProt Q10589 (Q10589 whole entry, looked up): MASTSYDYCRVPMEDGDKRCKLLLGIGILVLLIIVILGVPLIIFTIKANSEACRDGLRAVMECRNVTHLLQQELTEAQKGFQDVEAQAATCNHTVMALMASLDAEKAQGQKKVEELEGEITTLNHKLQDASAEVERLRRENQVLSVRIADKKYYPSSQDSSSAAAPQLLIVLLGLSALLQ
inactive: [1] 0.091 | [2] 0.206 | [3] -0.062 | [4] -0.025 | [5] -0.003 | [6] 0.045 | [7] -0.008 | [8] -0.055 | [9] 0
active: [10] 0.223

ACTBL2 (UniProt Q562R1)
inactive: [1] -0.121 | [2] 0.153 | [3] -0.133 | [4] -0.1 | [5] 0.05 | [6] 0.162 | [7] -0.3 | [8] 0.07 | [9] 0.011 | [10] 0.065

ATR (UniProt Q13535)
inactive: [1] -0.063 | [2] -0.197 | [3] -0.02 | [4] 0.048 | [5] -0.071 | [6] -0.041 | [7] 0.052 | [8] 0.049 | [9] -0.017 | [10] 0

ACP1 (UniProt P24666)
inactive: [1] 0.084 | [2] -0.102 | [3] -0.001 | [4] 0.03 | [5] -0.034 | [6] 0.077 | [7] 0.12 | [8] 0.167 | [9] 0.099 | [10] -0.061

BRAF (UniProt P15056)
Chain of UniProt P15056 (P15056 whole entry, looked up): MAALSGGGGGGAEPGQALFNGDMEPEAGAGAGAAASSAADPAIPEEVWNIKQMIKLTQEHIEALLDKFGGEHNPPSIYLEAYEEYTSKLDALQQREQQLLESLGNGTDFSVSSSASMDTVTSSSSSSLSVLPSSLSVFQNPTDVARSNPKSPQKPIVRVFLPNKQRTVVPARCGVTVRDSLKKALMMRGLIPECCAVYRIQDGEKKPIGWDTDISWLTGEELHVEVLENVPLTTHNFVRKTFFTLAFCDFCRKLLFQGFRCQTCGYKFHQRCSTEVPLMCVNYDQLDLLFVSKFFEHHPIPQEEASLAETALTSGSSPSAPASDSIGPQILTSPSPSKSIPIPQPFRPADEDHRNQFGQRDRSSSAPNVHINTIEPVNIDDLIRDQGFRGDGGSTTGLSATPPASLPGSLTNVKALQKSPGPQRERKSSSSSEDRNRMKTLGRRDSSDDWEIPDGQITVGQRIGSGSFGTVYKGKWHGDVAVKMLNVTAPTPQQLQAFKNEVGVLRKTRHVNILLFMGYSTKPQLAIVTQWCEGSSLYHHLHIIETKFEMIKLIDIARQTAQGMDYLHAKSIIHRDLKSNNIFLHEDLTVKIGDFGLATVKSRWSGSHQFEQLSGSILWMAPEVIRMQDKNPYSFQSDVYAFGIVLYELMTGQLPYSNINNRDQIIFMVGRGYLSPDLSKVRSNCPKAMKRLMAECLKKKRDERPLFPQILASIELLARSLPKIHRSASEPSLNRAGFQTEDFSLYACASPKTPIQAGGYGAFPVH
inactive: [1] 0 | [2] -0.097 | [3] 0.043 | [4] 0.04 | [5] 0.008 | [6] 0.029 | [7] 0.036 | [8] 0.034 | [9] -0.039 | [10] -0.07

AARSD1 isoform 3 (UniProt Q9BTE6)
inactive: [1] -0.081 | [3] 0.019 | [4] 0.083 | [5] 0.009 | [6] -0.01 | [7] 0.037 | [8] 0.05 | [9] 0.02 | [10] 0.021
active: [2] -0.27

AHSA1 (UniProt O95433)
active: [2] -0.228
inactive: [1] -0.085 | [3] 0.038 | [4] 0.023 | [5] 0 | [6] -0.052 | [7] 0 | [8] 0.027 | [9] -0.06 | [10] 0.038

ATP6V1C1 (UniProt P21283)
inactive: [1] 0.027 | [2] -0.196 | [3] 0.066 | [4] 0.064 | [5] -0.022 | [7] -0.008 | [8] 0.032 | [9] 0.069
active: [6] -0.282 | [10] 0.377

ALG5 (UniProt Q9Y673)
inactive: [1] -0.028 | [2] -0.026 | [3] 0.017 | [4] 0.043 | [5] -0.036 | [6] -0.069 | [7] 0.035 | [8] 0.078 | [9] -0.088 | [10] 0.017

AP2A1 (UniProt O95782)
inactive: [1] 0.076 | [2] -0.085 | [3] 0.015 | [4] -0.011 | [5] 0.022 | [6] -0.002 | [7] -0.041 | [8] -0.011 | [9] 0.005 | [10] 0

BZW2 (UniProt Q9Y6E2)
Chain of UniProt Q9Y6E2 (Q9Y6E2 whole entry, looked up): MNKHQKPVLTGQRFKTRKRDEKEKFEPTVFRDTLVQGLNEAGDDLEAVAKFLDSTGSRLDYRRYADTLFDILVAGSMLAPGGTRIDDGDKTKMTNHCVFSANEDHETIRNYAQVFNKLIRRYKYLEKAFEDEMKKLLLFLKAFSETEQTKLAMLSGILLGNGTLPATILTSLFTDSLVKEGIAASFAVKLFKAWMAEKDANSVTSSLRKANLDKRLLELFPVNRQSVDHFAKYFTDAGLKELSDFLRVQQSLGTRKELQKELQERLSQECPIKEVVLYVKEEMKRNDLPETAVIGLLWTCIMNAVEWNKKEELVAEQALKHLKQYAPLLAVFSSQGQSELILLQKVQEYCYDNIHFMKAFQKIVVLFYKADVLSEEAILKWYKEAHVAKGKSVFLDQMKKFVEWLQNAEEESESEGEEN
active: [2] -0.367 | [10] -0.298
inactive: [1] -0.193 | [3] 0.042 | [4] 0.043 | [5] -0.019 | [6] -0.016 | [7] 0.02 | [8] 0.046 | [9] -0.037

ARMC8 (UniProt Q8IUR7)
Chain of UniProt Q8IUR7 (Q8IUR7 whole entry, looked up): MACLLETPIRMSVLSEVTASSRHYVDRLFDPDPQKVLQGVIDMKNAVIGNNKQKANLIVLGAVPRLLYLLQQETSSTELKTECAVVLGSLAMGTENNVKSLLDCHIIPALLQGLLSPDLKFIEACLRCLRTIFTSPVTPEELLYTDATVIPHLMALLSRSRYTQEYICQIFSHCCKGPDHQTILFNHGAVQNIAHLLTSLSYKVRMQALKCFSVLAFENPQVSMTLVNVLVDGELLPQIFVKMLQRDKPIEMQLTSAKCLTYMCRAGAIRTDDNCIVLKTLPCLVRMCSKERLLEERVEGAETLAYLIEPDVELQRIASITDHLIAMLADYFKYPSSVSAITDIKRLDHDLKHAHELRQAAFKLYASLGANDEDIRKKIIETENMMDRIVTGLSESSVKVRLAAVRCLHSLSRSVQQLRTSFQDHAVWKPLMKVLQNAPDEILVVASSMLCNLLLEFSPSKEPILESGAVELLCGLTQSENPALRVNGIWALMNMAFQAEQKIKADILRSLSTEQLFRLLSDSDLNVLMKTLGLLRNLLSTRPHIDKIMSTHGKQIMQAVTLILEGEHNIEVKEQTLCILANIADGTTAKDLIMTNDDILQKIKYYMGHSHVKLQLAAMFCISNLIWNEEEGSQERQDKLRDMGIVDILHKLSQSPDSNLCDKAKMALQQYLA
inactive: [1] -0.055 | [2] -0.14 | [3] 0.053 | [4] -0.008 | [5] -0.005 | [6] 0.003 | [7] -0.007 | [8] -0.029 | [9] 0.053 | [10] 0.043

BTBD6 (UniProt Q96KE9)
inactive: [1] 0.017 | [2] 0.001 | [3] -0.033 | [4] -0.059 | [5] -0.163 | [6] -0.356 | [7] 0.066 | [8] 0 | [9] -0.112 | [10] -0.021

ARHGAP1 (UniProt Q07960)
inactive: [1] 0.014 | [2] -0.027 | [3] 0.021 | [4] 0.013 | [5] -0.006 | [6] -0.082 | [7] -0.007 | [8] 0.03 | [9] -0.014 | [10] 0.19

ARL1 (UniProt P40616)
inactive: [1] 0.072 | [2] -0.113 | [3] 0.023 | [4] 0.028 | [5] 0.014 | [6] -0.05 | [7] 0.025 | [8] 0.032 | [9] -0.157 | [10] 0.059

ALG11 (UniProt Q2TAA5)
Chain of UniProt Q2TAA5 (Q2TAA5 whole entry, looked up): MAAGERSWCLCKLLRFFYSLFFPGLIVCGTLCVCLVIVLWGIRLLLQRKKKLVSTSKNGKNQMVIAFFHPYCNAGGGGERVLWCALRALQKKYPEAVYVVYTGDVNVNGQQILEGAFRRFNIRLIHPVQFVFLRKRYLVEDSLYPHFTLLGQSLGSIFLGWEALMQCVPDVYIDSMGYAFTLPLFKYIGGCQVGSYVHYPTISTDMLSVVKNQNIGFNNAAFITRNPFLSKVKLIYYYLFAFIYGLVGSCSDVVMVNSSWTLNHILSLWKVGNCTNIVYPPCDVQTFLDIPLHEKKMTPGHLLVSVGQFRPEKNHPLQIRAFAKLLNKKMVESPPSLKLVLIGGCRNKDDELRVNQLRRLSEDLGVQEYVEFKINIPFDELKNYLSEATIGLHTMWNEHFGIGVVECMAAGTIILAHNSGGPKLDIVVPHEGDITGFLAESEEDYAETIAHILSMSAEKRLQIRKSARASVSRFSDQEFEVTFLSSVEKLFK
inactive: [1] -0.034 | [2] -0.17 | [3] 0.126 | [4] 0.038 | [5] -0.075 | [6] 0.006 | [7] 0.018 | [8] 0.021 | [9] -0.109 | [10] 0.042

ALG14 (UniProt Q96F25)
Chain of UniProt Q96F25 (Q96F25 whole entry, looked up): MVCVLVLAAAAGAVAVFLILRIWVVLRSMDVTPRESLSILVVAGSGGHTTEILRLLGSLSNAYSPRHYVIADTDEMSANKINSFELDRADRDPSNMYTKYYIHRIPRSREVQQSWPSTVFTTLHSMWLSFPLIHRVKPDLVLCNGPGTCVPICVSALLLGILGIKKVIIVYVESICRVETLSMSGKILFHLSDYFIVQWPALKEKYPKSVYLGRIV
inactive: [1] 0.2 | [2] 0.11 | [3] -0.077 | [4] 0.382 | [5] -0.014 | [6] -0.215 | [7] 0.062 | [8] 0.016 | [9] -0.124 | [10] 0.443

BMP2K (UniProt Q9NSY1)
active: [10] 0.656
inactive: [1] 0.13 | [2] 0.115 | [3] -0.02 | [4] -0.053 | [5] 0.269 | [6] 0.023 | [7] -0.058 | [8] -0.044 | [9] 0.008

ATP1A1 (UniProt P05023)
active: [10] 0.26
inactive: [1] 0.058 | [2] 0.059 | [3] -0.029 | [4] -0.025 | [5] 0.021 | [6] -0.026 | [7] -0.009 | [8] -0.004 | [9] -0.053

BLOC1S3 (UniProt Q6QNY0)
Chain of UniProt Q6QNY0 (Q6QNY0 whole entry, looked up): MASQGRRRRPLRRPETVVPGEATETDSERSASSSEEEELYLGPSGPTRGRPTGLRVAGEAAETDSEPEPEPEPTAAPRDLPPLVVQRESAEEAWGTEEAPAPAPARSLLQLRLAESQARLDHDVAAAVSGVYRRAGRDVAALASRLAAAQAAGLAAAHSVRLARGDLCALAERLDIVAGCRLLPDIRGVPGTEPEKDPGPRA
inactive: [1] 0.024 | [2] 0.018 | [3] -0.04 | [4] -0.011 | [5] 0.005 | [6] -0.017 | [7] 0.058 | [8] 0.048 | [9] -0.062 | [10] -0.01

ALG3 (UniProt Q92685)
inactive: [1] 0.005 | [2] -0.164 | [3] 0.02 | [4] 0.039 | [5] -0.022 | [6] -0.037 | [7] -0.002 | [8] 0.049 | [9] -0.028 | [10] 0.033

AK6 (UniProt Q9Y3D8)
active: [2] -0.438
inactive: [1] -0.304 | [3] -0.001 | [4] 0.08 | [5] -0.081 | [6] -0.007 | [7] 0.148 | [8] 0.074 | [9] 0.027 | [10] -0.322

AURKA (UniProt O14965)
active: [6] 0.733
inactive: [1] 0.017 | [2] 0.134 | [3] -0.022 | [4] 0.113 | [5] 0.004 | [7] 0 | [8] -0.015 | [9] 0.029 | [10] 0.14
